Bioassay records from PubChem BioAssay.
NPC1 promoter act – qHTS Assay for NPC1 Promoter Activators. Huh7 NPC1 promoter luciferase reporter, 24 h. hit rate 2.4% among 320,000. Potency, µM (titrated, usually from 9.22 µM), most hits filed as activators; further: nearly all actives have a fitted effect of over 60% in size
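Readout is luciferase luminescence, reflecting NPC1 promoter activation in stably transfected Huh7 cells after 24 h compound exposure at 37 °C in reduced-serum medium with 10% FBS.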
SMN2 splice up – qHTS Assay for Enhancers of SMN2 Splice Variant Expression. AID 1458, 2008. hit rate 2.8% among 210,000. Potency, µM (doses to about 46.1 µM), usual class: activators. HEK293 SMN2-luciferase splicing reporter, luminescence, 30-36 h; further: nearly all actives have a fitted effect of over 55% in size
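qHTS luciferase splicing reporter: luminescence rises when SMN2 exon 7 is included in transfected HEK293 cells. Compound exposure lasted 30-36 h at 37C, with 4.5 mM final sodium butyrate as control, followed by a ONE-Glo read.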
Luc counter – Counterscreen for Luciferase (Kinase-Glo TM) Inhibition | Kinase-Glo luciferase, ATP luminescence, 8 min | hit rate 0.28% among 200,000 | Potency, µM (top dose mostly 38.3 µM), usual class: inhibitors | AID 1379, 2008; further: nearly all actives have a fitted effect of over 60% in size
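Compound is pinned into ATP-containing buffer (10 uM ATP, imidazole pH 7.2, 7 mM MgCl2). Kinase-Glo luciferase reagent is then added. Light output is recorded following an 8-min room-temperature incubation.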
Rab9 prom act – qHTS Assay for Rab9 Promoter Activators | hit rate 2.8% among 320,000 | Huh7 Rab9 promoter-luciferase reporter, luminescence, 24 h | Potency, µM (titrated, usually from 9.22 µM), usual class: activators; further: nearly all actives have a fitted effect of over 60% in size
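Using Huh7 cells stably transfected with Rab9 promoter–luciferase, compounds were incubated 24 h at 37 °C, 5% CO2; luciferase luminescence was read 10 min after reagent addition.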
FLuc counter – qHTS profiling assay for firefly luciferase inhibitor/activator using purifed enzyme and Km concentrations of substrates (counterscreen for miR-21 project); Potency, µM (top dose mostly 57.5 µM), most hits filed as inhibitors; hit rate 6.9% among 360,000; Luciferin 4-monooxygenase (Photinus pyralis), P08659; purified FLuc, Km substrates, luminescence inhibition; further: nearly all actives have a fitted effect of over 55% in size
Target sequence (P08659 whole entry, looked up): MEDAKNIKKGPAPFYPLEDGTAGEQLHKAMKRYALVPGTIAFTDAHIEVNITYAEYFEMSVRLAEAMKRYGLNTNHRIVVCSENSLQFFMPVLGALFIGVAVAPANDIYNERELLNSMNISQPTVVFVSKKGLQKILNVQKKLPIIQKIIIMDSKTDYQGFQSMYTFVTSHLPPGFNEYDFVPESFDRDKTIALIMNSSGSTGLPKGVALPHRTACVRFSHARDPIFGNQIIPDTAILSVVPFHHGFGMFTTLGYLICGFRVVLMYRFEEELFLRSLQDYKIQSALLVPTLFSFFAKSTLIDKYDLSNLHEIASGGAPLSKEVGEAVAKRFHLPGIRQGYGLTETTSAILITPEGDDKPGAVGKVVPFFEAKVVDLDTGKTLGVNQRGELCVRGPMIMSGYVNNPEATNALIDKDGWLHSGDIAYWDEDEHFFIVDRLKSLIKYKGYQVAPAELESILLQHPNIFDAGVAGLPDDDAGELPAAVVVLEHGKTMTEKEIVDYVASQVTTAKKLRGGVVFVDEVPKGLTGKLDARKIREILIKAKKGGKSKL
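Purified P. pyralis luciferase (10nM final) with 10uM D-luciferin and 10uM ATP (Km levels) in 50mM Tris acetate pH 7.5, 10mM Mg acetate, 0.01% Tween-20, 0.05% BSA; qHTS 6-point titration, ~60 µM downward; luminescence read.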
ELG1 genotoxic – qHTS screen for small molecules that induce genotoxicity in human embryonic kidney (HEK293T) cells expressing luciferase-tagged ELG1; HEK293T ELG1-luciferase reporter, luminescence, 16 h; Potency, µM (top dose mostly 46 µM), usual class: activators; hit rate 1.3% among 330,000; further: nearly all actives have a fitted effect of over 60% in size
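Quantitative HTS format in 1536-well plates. HEK293T ELG1-luciferase reporter cells receive test compound and are incubated 16 hr at 37 °C, 5% CO2; ONE-Glo added, 30 min room temperature, then luminescence read.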
Each line names hits and unclear results; the compound was inactive in the other large screens. A selection: hits, their analogues and other compounds. The true share with any hit is near 7.4%. The call rests on the fitted dose curve; in most records, active means well fitted curve in the direction sought with a large enough effect; inconclusive means small, poorly fitted or top-dose-only effect, or another doubt; inactive means no such curve, though single readings can be large; an effect the other way counts as inactive or inconclusive.

O=C(O)COc1ccccc1/C=N/NC(=O)c1ccc(F)cc1	FLuc counter 9.5µM
Cc1ccc(C)c(CN2C(=O)c3ccccc3S(=O)(=O)c3ccc(C(=O)N4CCOCC4)cc32)c1	none (no result: NPC1 promoter act, Luc counter, Rab9 prom act, ELG1 genotoxic)
CN(C)C(=O)N1CCN(c2nc(-c3ccccc3)cs2)CC1	NPC1 promoter act 2.24µM, Rab9 prom act 1.12µM, FLuc counter 3.01µM, ELG1 genotoxic inconclusive (no result: SMN2 splice up, Luc counter)
Cc1ccc2c(c1)-c1nc(-c3ccc4c(c3)NC(=O)CO4)cc(-c3ccc(F)cc3)c1CO2	none (no result: NPC1 promoter act, Luc counter, Rab9 prom act, ELG1 genotoxic)
CCOC(=O)c1ccc(NCc2nc3ccccc3[nH]2)cc1	NPC1 promoter act inconclusive, Rab9 prom act inconclusive, FLuc counter 21.3µM, ELG1 genotoxic inconclusive
Cc1cc2ccccn2c1C(=O)Nc1cccc(Cl)c1	FLuc counter 13µM
Cc1ccc(-c2csc(-c3ccncc3)n2)cc1	NPC1 promoter act inconclusive, SMN2 splice up inconclusive, Rab9 prom act 4µM, FLuc counter 11µM, ELG1 genotoxic inconclusive
COc1ccc(NC(=O)COc2ccc(/C=N/O)cc2OC)cc1	NPC1 promoter act inconclusive, Rab9 prom act inconclusive, FLuc counter 21µM, ELG1 genotoxic inconclusive (no result: SMN2 splice up)
NNC(=O)c1cn2ccccc2n1	none
COC(=O)c1scc(-c2ccc(C)cc2)c1S(=O)(=O)N1CCN(c2ccc(OC)cc2)CC1	none (no result: NPC1 promoter act, SMN2 splice up, Luc counter, Rab9 prom act, ELG1 genotoxic)
COc1ccc(OC)c(NC(=O)CSc2nnnn2-c2ccc3c(c2)OCO3)c1	SMN2 splice up 35µM
Cc1nc2ccc(C(=O)N/N=C/c3cc([N+](=O)[O-])ccc3O)cc2[nH]1	none
COC(=O)c1c(-c2ccccc2)csc1NC1=NS(=O)(=O)c2ccccc21	SMN2 splice up 0.562µM, Rab9 prom act 2.51µM, FLuc counter 0.601µM, ELG1 genotoxic inconclusive
Cc1c(C(=O)Nc2cccc(C(F)(F)F)c2)sc2nc3n(c(=O)c12)CCC3	none (no result: NPC1 promoter act, SMN2 splice up, Luc counter, Rab9 prom act, ELG1 genotoxic)
O=C(CC(=O)c1ccccc1)Nc1ccc(Cl)cc1	NPC1 promoter act inconclusive, Rab9 prom act inconclusive, FLuc counter 15µM (no result: SMN2 splice up, Luc counter)
COc1ccccc1-c1cc2nc(C)c(CCC(=O)NCCc3cccc(C)c3)c(C)n2n1	none (no result: NPC1 promoter act, Luc counter, Rab9 prom act, ELG1 genotoxic)
CCn1cc(Cl)c(C(=O)Nc2cc(C(=O)OC)cc(C(=O)OC)c2)n1	none
CCCCNc1ncnc2c1cnn2Cc1ccc(Cl)cc1	none (no result: SMN2 splice up, Luc counter)
Cc1cccc(N2CCN(C(=O)C3CCN(S(=O)(=O)Cc4ccccc4)CC3)CC2)c1C	none (no result: NPC1 promoter act, SMN2 splice up, Luc counter, Rab9 prom act, ELG1 genotoxic)
O=C(Cc1ccc(Cl)cc1)Nc1ccc(NC(=O)c2ccccc2)cc1	none
Cc1ccc(NC(=O)c2cccc(N3CCCS3(=O)=O)c2)cc1C	FLuc counter 19µM (no result: NPC1 promoter act, SMN2 splice up, Luc counter, Rab9 prom act, ELG1 genotoxic)
CCCCCn1c(=O)[nH]c2cc(C(=O)N3CCN(c4cccc(C)c4)C(C)C3)ccc2c1=O (configuration not stated)	none (no result: NPC1 promoter act, Luc counter, Rab9 prom act, ELG1 genotoxic)
Clc1ccc(-n2ncc3c(NCCCn4ccnc4)ncnc32)cc1	NPC1 promoter act inconclusive, Rab9 prom act inconclusive, FLuc counter 11µM, ELG1 genotoxic 8.2µM
c1cncc(-c2noc(-c3cccc4ccccc34)n2)c1	Rab9 prom act inconclusive, FLuc counter 7.57µM, ELG1 genotoxic 8.2µM
Cc1ccc(-c2nc3ncccc3n2O)cc1	none (no result: SMN2 splice up, Luc counter)
Cc1cccc(C(=O)Nc2ccc(NC(=O)c3ccccc3)cc2)c1	FLuc counter 24µM (no result: SMN2 splice up, Luc counter)
CC1CC(C)CN(C(=S)Nc2ccc(SC(F)F)cc2)C1 (configuration not stated)	FLuc counter inconclusive
Fc1ccccc1NC(=S)NCCc1cccc(Cl)c1	NPC1 promoter act inconclusive, Rab9 prom act inconclusive, FLuc counter 24µM (no result: SMN2 splice up, Luc counter)
Cc1ccc(Nc2nc(-c3sc(N)nc3C)cs2)cc1	NPC1 promoter act 0.794µM, Rab9 prom act 2.24µM, FLuc counter 2.13µM, ELG1 genotoxic inconclusive (no result: SMN2 splice up, Luc counter)
